# Hit rate of the full screen: of about 290,000 compounds, about 890 (0.31%) were called active. No stated cut-off is given here; in the data, active means inhibition mostly above about 52% (no sharp cut-off); inactive means mostly below about 76%. Only a selection was taken, and actives are over-represented in it overall.
# Experiment: inhibitors of HIV fusion peptide binding, primary screen, biochemical, uHTS, fluorescence dequenching (AID 1986)
# Conditions: cell-free peptide binding, 30 min, stronger effect = higher value
# [1] = measured here: repeat confirmation average inhibition, at 18.6 µM
SMILES,inhibition (at 20 µM),inhibition [1] [%]
O=C(C1CCCN(S(=O)(=O)c2cccc3nsnc23)C1)N1CCC2(CC1)OCCO2 (centres undefined),-1.1% (inactive),
CN1C(=O)C(=Cc2sc(=O)n(-c3ccccc3)c2N2CCCCC2)C(=O)N(C)C1=O,68.2% (active),87.3
O=C(O)C1C2c3ccccc3C(c3ccccc32)C1C(=O)Nc1ccccc1 (centres undefined),4.1% (inactive),
O=C1NC(=O)N(c2ccccc2)C(=O)/C1=C/c1ccc([N+](=O)[O-])s1,64.8% (active),
Fc1ccccc1N1CCN(Cc2c(F)cccc2F)CC1,-0.2% (inactive),
CCC(C)c1ccc(N2C(=O)NC(=O)/C(=C/c3cccn3CCOc3ccc(C)cc3)C2=O)cc1 (centres undefined),65.8% (active),70.7
CN1CCC(N2CC3CC(C2)c2cccc(=O)n2C3)CC1 (centres undefined),1.9% (inactive),
COc1ccccc1/C=N/N=C(/N)N[N+](=O)[O-],2.7% (inactive),
COCCOC(=O)C1=C(C)OC(N)=C(C(=O)OC)C12C(=O)Nc1ccccc12 (centres undefined),-2% (inactive),
CCN(CC)c1ccc(/C=C2\C(=O)NC(=O)N(CC3CCCO3)C2=O)cc1 (centres undefined),48.8% (inactive),
CN(C)C(=O)Oc1ccc(-c2cn3cc(Cl)ccc3n2)cc1,-0.5% (inactive),
O=c1[nH]c(O)c(N=Nc2ccc(SC(F)F)cc2)c(=O)[nH]1,3.1% (inactive),
CC1=C2C3OC(=O)C(C)C3CC[C@@]2(C)C=CC1=O (some centres undefined),-0.7% (inactive),
O=C1NC(=O)N(c2ccccc2)C(=O)/C1=C\c1ccc([N+](=O)[O-])s1,61.1% (inactive),6.1
CCOC(=O)c1c(/N=C/C2C(=O)NC(=O)NC2=O)sc2c1CCC2,6.8% (inactive),
COc1ccc(/C=C2/C(=O)NC(=O)N(Cc3ccco3)C2=O)cc1,50.2% (active),
Cc1ccc(N2C(=O)NC(=O)/C(=C\C=C\c3ccco3)C2=O)cc1,75.4% (inactive),16.3
COc1ccc(CN2CCN(Cc3ccccc3)CC2)c(OC)c1,-1.2% (inactive),
O=C1NC(=O)N(c2ccc(F)cc2)C(=O)/C1=C/c1ccc2c(c1)CCCN2Cc1ccccc1,56.3% (active),
Cc1cccc(N2C(=O)NC(=O)/C(=C\c3cc(C)n(-c4sc5c(c4C#N)CCCC5)c3C)C2=O)c1C,22% (inactive),
Cn1c(O)c(/C=C/C=Nc2ccccc2)c(=O)n(C)c1=S,91.4% (active),60.5
COc1ccc(OC(=O)N(C)C)c(CN(C)C)c1,0.5% (inactive),
Cc1cc(C)cc(-n2c(O)c(C=Nc3ccc(N4CCOCC4)cc3)c(=O)[nH]c2=S)c1,23.1% (inactive),
C=CCn1c(=O)c(C=Nc2cccnc2Cl)c(O)n(CCCC)c1=O,119% (inactive),1.7
COc1ccc(CN2C(=O)NC(=O)/C(=C/c3ccc([N+](=O)[O-])s3)C2=O)cc1,55.1% (inactive),18.5
Cc1cccc(N2C(=O)NC(=O)/C(=C\c3ccc4c(c3)CCCN4Cc3ccccc3)C2=O)c1,48.8% (inactive),
O=C1NC(=S)N(Cc2ccco2)C(=O)/C1=C\c1cccs1,67.5% (active),

SMILES,inhibition (at 20 µM),inhibition [1] [%]
Cc1cccc(-n2c(O)c(/C=C/C=Nc3ccccc3)c(=O)[nH]c2=O)c1,147% (inactive),
CN(C)C(=O)Oc1ccc(Cl)c2cccnc12,3.9% (inactive),
CCN(CC)c1ccc(/C=C2/C(=O)NC(=O)N(Cc3ccco3)C2=O)cc1,84.2% (active),
CCCCn1c(=O)c(C=Nc2cccnc2Cl)c(O)n(CCCCl)c1=O,37.8% (inactive),
CCCCn1c(O)c(C(C)=NCCc2c[nH]c3ccccc23)c(=O)[nH]c1=O,0.5% (inactive),
CCN(CC)c1ccc(/C=C2\C(=O)NC(=O)N(Cc3ccco3)C2=O)cc1,84.3% (active),
Cn1c(O)c(/C=C/C=Nc2ccccc2)c(=O)n(C)c1=O,52.8% (inactive),27.8
O=c1c2ccccc2nc(Cc2ccccc2)n1-c1cccc(O)c1,-1% (inactive),
Cn1c(O)c(C=Nc2ccccc2)c(=O)n(C)c1=O,1.3% (inactive),
CNC(C(=O)c1ccccc1)C(OC)c1cccc([N+](=O)[O-])c1 (centres undefined),1.8% (inactive),
COc1ccc(N2C(=O)NC(=O)/C(=C/c3ccc([N+](=O)[O-])s3)C2=O)cc1,35.4% (inactive),
Cc1cc2c(C(C)C)c(O)c(O)c(C=O)c2c(O)c1-c1c(C)cc2c(C(C)C)c(O)c(O)c(C=O)c2c1O,65.7% (active),
COc1ccccc1N1C(=O)NC(=O)/C(=C/c2ccc([N+](=O)[O-])s2)C1=O,42.7% (inactive),
Cc1ccc(OCCn2cccc2/C=C2/C(=O)NC(=O)N(Cc3ccco3)C2=O)cc1,23.5% (inactive),
O=c1[nH]c(=O)n(-c2ccccc2)c(O)c1/C=C/C=Nc1ccccc1,147% (inactive),
CCc1ccc(N2C(=O)NC(=O)/C(=C\c3cccn3CCOc3ccc(C(C)C)cc3)C2=O)cc1,59.3% (inactive),1.8
COc1cc(CC2(CCc3ccncc3)C(=O)N(C)C(=O)N(C)C2=O)cc(OC)c1OC,2.3% (inactive),
O=C(C(Cc1ccccc1)NS(=O)(=O)c1cccc2nsnc12)N1CCC2(CC1)OCCO2 (centres undefined),103% (active),
Cc1ccc(-n2c(O)c(/C=N/c3ncc(Br)cc3Br)c(=O)[nH]c2=O)cc1,64% (inactive),2.3
C=CCN1C(=O)/C(=C/c2cccs2)C(=O)NC1=S,15.5% (inactive),
O=c1c2ccccc2[nH]c(=S)n1-c1ccc(Br)cc1,-0.2% (inactive),
Cc1cc(C)cc(N2C(=O)NC(=O)/C(=C\C=C\c3ccco3)C2=O)c1,108% (inactive),13.9
Cn1cc(C=C2C(=O)NC(=O)NC2=O)c2ccccc21,160% (inactive),
CN(C)c1ccc(/C=C2/C(=O)NC(=O)N(Cc3ccco3)C2=O)cc1,42.7% (inactive),
CCC(C)n1c(O)c(C=NCC2CCCO2)c(=O)[nH]c1=S (centres undefined),-0.8% (inactive),
O=[N+]([O-])c1ccc2c(c1)C(c1ccccc1)=NCCN2,0.2% (inactive),
